Measurements from PubChem BioAssay AID489018 (Southern Research Specialized Biocontainment Screening …, 2010).
Out of some 2,300 compounds screened, about 350 (15%) were called active. How the calls were made is not given here. A selection follows. Entries with a potency or affinity are not part of this list.

Assay: HepG2 cell cytotoxicity, dose response, cytotoxicity control for non-replicating M. tuberculosis project (AID 489018);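 further: HepG2 human liver cells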
Conditions: series mostly up to 20 µM

SMILES	outcome
COc1ccc(C2(O)CCN(CCCCOc3ccccc3)CC2)cc1	inactive
Clc1cccc(OCCN2CCN(CCOc3cccc(Cl)c3)CC2)c1	inactive
OCC1(CCOc2ccccc2)CCN(Cc2cc(Cl)ccc2O)CC1	inactive
CC(C)Cn1c(N)c(C(=O)COC(=O)c2cnc(Cl)c(Cl)c2)c(=O)n(C)c1=O	inactive
O=C(Oc1cccnc1)c1ccc(Cl)c(Cl)c1	inactive
CC(=O)c1ccc(-n2cc(-c3ccc(C(C)(C)C)cc3)[n+]3c2SCCC3)cc1	inactive
Cn1c(=O)c(Oc2ccc(F)cc2)c(O)c2ccccc21	inactive
O=C(Nc1nccs1)c1ccc(COc2ccc(Cl)cc2)o1	inactive
COc1cccc(COC(=O)CCNC(=O)c2ccc(Cl)cc2)c1OC	inactive
O=C(Oc1ccccc1)c1ccc(COC(=O)c2cnccn2)cc1	inactive
NC1=NC[C@H](Cc2ccccc2)N1CCCCC1CCCCC1	inactive
CCCC(=O)N1CCC(Cc2ccccc2)CC1	inactive
Cc1ccc(NC(C)C(=O)N/N=C/c2ccc([N+](=O)[O-])s2)cc1 (configuration not stated)	inactive
Cc1ccc(NC(CC(=O)c2ccccc2)C(=O)O)cc1Cl (configuration not stated)	inactive
CCOc1ccc(C(=O)CCN2CCCCCC2)cc1	inactive
CC(NC(=O)OCc1ccccc1)c1ccccc1 (configuration not stated)	inactive
COc1ccc2cc(C(=O)C3CCCN(Cc4ccccn4)C3)ccc2c1 (configuration not stated)	inactive
COc1ccc(C(=O)CCN2CCCCCC2)cc1	inactive
CC(CN1CCOCC1)OC(=O)c1ccc2c(c1)OCCO2 (configuration not stated)	inactive
CC(C)COc1ccc(C(=O)CCN2CCCCC2)cc1	inactive
CC(CN1CCOCC1)OC(=O)c1ccc(Br)cc1 (configuration not stated)	inactive
CC(=O)c1cc2c(ccc3ccccc32)oc1=O	inactive
Cc1c([N+](=O)[O-])cnc(Sc2ccccc2)c1[N+](=O)[O-]	inactive
O=C(C/C=N\OCc1ccc([N+](=O)[O-])cc1)Nc1ccccc1	inactive
Cc1nnc(N/N=C/c2cccc(OCc3ccc(Cl)c(Cl)c3)c2)n1N	inactive
O=C(CN1CCC(NC(=O)c2cccc(F)c2)CC1)Nc1ccc(Br)cc1	inactive

SMILES	outcome
COc1cccc(NC(=O)c2cnc(SC)nc2)c1	inactive
CCOC(=O)c1c(C)nc2c3ccccc3ccn12	inactive
COC(=O)c1ccc(N2CCN(CCNC(=O)Nc3ccc(OC)cc3)CC2)cc1	inactive
COC(=O)COc1ccc2c(=O)c(Oc3ccccc3)c(C)oc2c1	inactive
O=C(CCN1CCCCCC1)c1ccccc1	inactive
O=C(CCSc1ccccc1)N1CCCC1	inactive
Cc1cnc(NC(=O)c2ccccn2)s1	inactive
Cc1ccc2nc(NC(=O)c3ccccn3)sc2c1	inactive
O=C(Nc1nccs1)c1ccccn1	inactive
O=C(Nc1nc(-c2cc(F)ccc2F)cs1)c1ccccn1	inactive
CC1=C(/C=C/C(C)=N\NC(=O)c2ccncc2)C(C)(C)CCC1	inactive
O=C(COC(=O)COc1ccc(Nc2ccccc2)cc1)NCc1ccco1	inactive
O=C(COc1ccccc1)Nc1nnc(-c2ccc(Cl)cc2)o1	inactive
CC(C)Cc1cc(C(=O)Nc2ccc(F)cc2F)no1	inactive
O=C(Nc1c(F)cc(F)cc1Br)c1cc(-c2ccccc2)on1	inactive
O=C(N/N=C\c1ccc([N+](=O)[O-])s1)C1COc2ccccc2O1 (configuration not stated)	inactive
O=C(CCSc1nnc(-c2ccncc2)o1)Nc1cccc(Cl)c1	inactive
CCn1ccc(C(=O)Nc2cccc(Cl)c2)n1	inactive
Cc1noc2ncnc(Sc3ccc(Br)cc3)c12	inactive
O=c1cc(-c2ccccc2Cl)oc2c([N+](=O)[O-])c(O)cc(O)c12	inactive
O=C1C=C(Nc2ccc(F)cc2)c2ccccc2C1=O	inactive
CCOC(=O)c1ccc(NC2=CC(=O)C(=O)c3ccccc32)cc1	inactive
CCN(CC)S(=O)(=O)c1ccc(C(=O)OCn2nnc3ccccc3c2=O)cc1	inactive
O=c1cc(-c2ccccc2Cl)oc2ccc([N+](=O)[O-])c(O)c12	inactive
CCC/C(=N\NC(=O)c1ccco1)c1ccc(Cl)s1	inactive
CCCc1cc(C(=O)Nc2ccccc2SC)no1	inactive

SMILES	outcome
O=c1oc(/C=C/c2ccc([N+](=O)[O-])s2)nc2ccccc12	inactive
Cc1cc(C(=O)N/N=C/c2ccc([N+](=O)[O-])s2)n[nH]1	inactive
Cc1cc(C)n(CC(=O)N/N=C/c2ccc([N+](=O)[O-])s2)n1	inactive
Cc1ccc(C(=O)N/N=C\c2ccc([N+](=O)[O-])s2)cn1	inactive
CCOC(=O)c1cc(-c2csc(COc3ccccc3)n2)on1	inactive
O=C(N/N=C\C=C\c1ccco1)c1cncc(Br)c1	inactive
CS(=O)(=O)Nc1cccc2cccnc12	inactive
Cc1cc(C)n2nc(S(=O)(=O)Nc3c(Cl)cccc3Cl)nc2n1	inactive
O=C(OCc1nnc(-c2ccccc2)o1)c1cc([N+](=O)[O-])ccc1Cl	inactive
O=c1c2cc(Cl)ccc2nc(-c2ccccc2Cl)n1O	inactive
CCOC(=O)c1ccc(COC(=O)c2ccc(-c3nnc(-c4ccccc4)o3)cc2)o1	inactive
Cc1cc(OCCCCn2ccnc2)cc(C)c1Cl	inactive
O=C(c1ccc([N+](=O)[O-])cc1[N+](=O)[O-])N1CCc2ccccc21	inactive
Cc1ccc(S(=O)(=O)CCC(=O)Nc2nc(-c3ccncc3)cs2)cc1	inactive
CC(/C=C/c1ccccc1F)=N\NC(=O)c1ccccc1	inactive
O=C1c2ccccc2CC1Sc1nnc(-c2ccncc2)o1 (configuration not stated)	inactive
O=S1(=O)C=C(Sc2nc3cc(Cl)ccc3o2)c2ccccc21	inactive
O=C(O)c1[nH]c(=O)[nH]c(=O)c1F	inactive
CC1=NN(c2ccccc2)C(=O)C1C(=O)c1ccccc1 (configuration not stated)	inactive
Nc1nc2ccccc2n1C(=O)c1ccc(F)cc1	inactive
O=C(COc1ccccc1)NCCSCc1ccc(Cl)cc1	inactive
CCC(=O)Nc1nc2ccccc2n1Cc1ccccc1	inactive
OC(COc1ccccc1Cl)CN1CCN(CC(O)COc2ccccc2Cl)CC1 (configuration not stated)	inactive
C=CCc1ccc(OCC(O)CN2CCN(Cc3ccc(Cl)cc3)CC2)c(OC)c1 (configuration not stated)	inactive
O=C(Nc1ncc([N+](=O)[O-])s1)c1ccc2c(c1)OCO2	inactive
